Results: PubChem BioAssay (NCI)
About 83,000 compounds went through this panel and 20% of them were active in at least one assay; those are over-represented in the sample as a whole.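 For each line, cells grew in 96-well plates with the test compound present at a single concentration for 48 hours.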 Values without a mark were called inactive. Active and inactive are the calls of the source. How the source made its calls: active means growth percent below 10; inactive means the rest.

Tests used:
Assay in all cases: NCI-60 one-dose screen, 48 h (100 = growth as untreated, 0 = no growth, -100 = all killed)
Settings in all cases: 10 µM unless noted
DU-145 prostate = system: DU-145 prostate
K-562 leukemia = system: K-562 leukemia
MALME-3M melanoma = system: MALME-3M melanoma
MDA-MB-231 breast = system: MDA-MB-231 breast
RXF 393 renal = system: RXF 393 renal
SF-268 CNS = system: SF-268 CNS
SF-295 CNS = system: SF-295 CNS
SF-539 CNS = system: SF-539 CNS
UACC-257 melanoma = system: UACC-257 melanoma
M14 melanoma = system: M14 melanoma

Row | Structure (SMILES) | growth (DU-145 prostate) | growth (K-562 leukemia) | growth (MALME-3M melanoma) | growth (MDA-MB-231 breast) | growth (RXF 393 renal) | growth (SF-268 CNS) | growth (SF-295 CNS) | growth (SF-539 CNS) | growth (UACC-257 melanoma) | growth (M14 melanoma)
1 | COc1cc(OC)c2sc(-c3ccc(-n4cncc4-c4cc(OC)c(OC)c(OC)c4)cc3)nc2c1 | 78.3% | 45.7% | 61.7% | 54.4% | 4.25% (active) | 61% | 60.6% | 62.1% | 59.8% | 69%
2 | CCN1CCN(C(=O)[C@]23CC[C@@H](C)[C@H](C)[C@@H]2C2=CC[C@@H]4[C@@]5(C)C/C(=C/c6cccnc6)C(=O)C(C)(C)[C@@H]5CC[C@@]4(C)[C@]2(C)CC3)CC1 | 48% | 6.46% (active) | 12% | 34.7% | 3.08% (active) | 51% | 37.3% | 8.77% (active) | 26% | 40.9%
3 | C#CCNC(=O)[C@]1(C)CCC[C@@]2(C)[C@H]1CC=C1C=C(C(C)C)CC[C@@H]12 | 103% | 121% | 97.5% | 96.3% | 120% | 89.3% | 91.6% | 108% | 110% | 98.6%
4 | Cc1cccc2c1C[C@@]1(C2=O)C(c2ccc(C(C)(C)C)cc2)=NOS1=O (stereo not given in full) | 103% | 77.8% | 93.3% | 86.1% | 100% | 94.7% | 99.2% | 108% | 95.8% | 88.8%
5 | CNCc1cccc2c1OCCOCCOCCNS(=O)(=O)c1ccc(cc1)-c1cnc(N)c(n1)C(=O)N2 | 21.1% | 9.35% (active) | 29.9% | 30.4% | -11.5% (active) | 35.7% | 70.3% | 7.45% (active) | 61.3% | 26%
6 | O=C(/C=C/c1ccc(Cl)cc1)c1cccc(OCCCOc2cccc(C(=O)/C=C/c3ccc(Cl)cc3)c2)c1 | 113% | 88.8% | 109% | 110% | 106% | 105% | 100% | 112% | 98.6% | 98.6%
7 | FC(F)(F)Oc1cccc(-c2cnc3ccc(-c4ccncc4)nn23)c1 | 22.2% | 31.6% | 39.2% | 32.9% | -29.6% (active) | 18.9% | 17.4% | -2.61% (active) | 48.6% | 26.8%
8 | CC1(C)CC(=O)c2c(nn(-c3ccc(Br)cc3)c2-c2cn(-c3ccccc3)nc2-c2cccnc2)C1 | 111% | 84.4% | 101% | 89.7% | 96.1% | 97.8% | 92.1% | 105% | 111% | 98.6%
9 | Clc1ccc(-c2cc(-c3ccccc3)nc(NCCNc3ccnc4cc(Cl)ccc34)n2)cc1 | 13.1% | 0.266% (active) | -62.7% (active) | -69.2% (active) | 26% | 3.04% (active) | 73.2% | 74.5% | 13.3% | -69.7% (active)
10 | CC1CCN(C(=O)CCCl)c2ccccc21 (stereo not given) | 113% | 147% | 121% | 85.4% | 123% | 99.7% | 160% | 126% | 94.2% | 95.4%
11 | Nc1nc2c(c3ncccc13)C(c1cccc(Cl)c1)Cc1ncccc1-2 (stereo not given) | 21.5% | 14% | 67.7% | 28.8% | 10.7% | 45.6% | 0.813% (active) | -19.9% (active) | 63.6% | 6.41% (active)
12 | CS(=O)(=O)c1ccc(NC(=O)c2ccccc2)nc1 | 108% | 100% | 108% | 99.1% | 106% | 107% | 106% | 104% | 95.6% | 115%
13 | COc1ccc(-c2nn(-c3ccccc3)cc2/C=C/C(=O)NNC(=O)Nc2ccc(C)cc2)cc1 | 108% | 78.3% | 91.8% | 83.5% | 109% | 102% | 99% | 101% | 95.7% | 94.1%
14 | CCN(CC)CCCN1C(=O)c2c(c(C)c3c(oc4ccc(OC)cc43)c2C)C1=O | 112% | 0.0716% (active) | 97.1% | 99.5% | 70.3% | 98.6% | 110% | 91.8% | 103% | 104%
15 | COc1ccc(/C(C)=C(/c2ccc(OCCCN(C)C)cc2)c2ccc(OC(=O)c3ccccc3)cc2)cc1 | 102% | 38.9% | 83.6% | 71.1% | 66.7% | 77.8% | 89.8% | 89.1% | 89.7% | 66.4%
16 | Nn1c(=O)c(=O)[nH]c2c(cnn2-c2ccccc2)c1=O | 114% | 96.4% | 106% | 105% | 113% | 99.7% | 102% | 99.8% | 107% | 110%
17 | Cc1ccc2c(-c3nnc(N)s3)cc(=O)oc2c1C | 116% | 87.3% | 104% | 96.5% | 106% | 102% | 97.4% | 102% | 106% | 101%
18 | COc1ccc(C(=O)/C=C/c2ccc(N3CCCCC3)cc2)cc1OC | 95.4% | 76% | 104% | 91.8% | 107% | 95.3% | 95.2% | 98.2% | 82.8% | 89.4%
19 | Cc1ccc(-c2nc(N3CCNCC3)c3oc(-c4ccc(C)cc4)nc3n2)cc1 | 11.9% | -75% (active) | 93.6% | -72.1% (active) | 73.4% | 28.5% | 108% | 95.8% | 103% | -94.3% (active)
20 | COc1ccc(C(O)c2cc3c(N)c(C(=O)Nc4cccc(Cl)c4C)sc3nc2C)cc1 (stereo not given) | 3.08% (active) | 6.61% (active) | 41.7% | 1.27% (active) | 33.7% | 13.2% | 17.4% | -4.61% (active) | 44.1% | 7.3% (active)
21 | Cc1ccc(C=C2C(=O)NC(=O)NC2=O)cc1 | 108% | 86.1% | 101% | 118% | 113% | 100% | 104% | 111% | 94% | 101%
22 | COc1cc2c(c(OC)c1OC)C(=O)CC(c1cccc(NC(=O)c3ccc(C#N)cc3)c1)O2 (stereo not given) | 83.6% | 48.6% | 83.7% | 79.9% | 97.3% | 86.5% | 77.9% | 92.7% | 72.3% | 64.4%
23 | C=C1C(=O)O[C@H]2[C@H]1CC/C(Cn1cc(CCC)nn1)=C\CC[C@@]1(C)O[C@@H]21 | 28.7% | 4.94% (active) | 4.68% (active) | 12.2% | -70.2% (active) | 67.9% | 71.6% | -25% (active) | 19.1% | 12.1%
24 | CC1(C)CC[C@]2(CO)CC[C@]3(C)[C@H](CC[C@@H]4[C@@]5(C)CCCNC(C)(C)[C@@H]5CC[C@]43C)[C@H]2[C@H]1O | 94.5% | 8.95% (active) | 78.5% | 91% | 92% | 94.9% | 105% | 74.9% | 82.5% | 95.1%
25 | CNC(C)[C@H]1CCC2C3CC=C4C(=O)[C@@H](NC(=O)C=C(C)C)CC[C@]4(C)C3CC[C@@]21C (stereo not given in full) | 52.9% | -62.1% (active) | -52.2% (active) | -12.4% (active) | -59% (active) | -15.7% (active) | -8.38% (active) | -92.5% (active) | -30.8% (active) | -53.7% (active)
26 | O=C(Nc1ccccc1[N+](=O)[O-])c1ccc(Cl)c(Cl)c1 | 102% | 91.9% | 93.5% | 93.2% | 88.1% | 89.8% | 93.3% | 89.4% | 90.8% | 101%
